Active and inactive are the calls of the source. Calls come from the whole dose curve; as a rule, active = well fitted curve in the direction sought with a large enough effect in the repeat runs; inconclusive = weak or mixed curves; inactive = flat fitted curve, though single readings scatter.
Assay: qHTS assay to test for compound auto fluorescence at 590 nm (red) in HEK293 cells (AID 720679)
Conditions: red autofluorescence 540/590 nm; series mostly up to 91.3 µM
Description: National Center for Advancing Translational Sciences [NCATS]
NIH Chemical Genomics Center [NCGC]
U.S. Environmental Protection Agency [EPA]
National Institutes of Environmental Health Sciences [NIEHS]
National Toxicology Program [NTP]
U.S. Food and Drug Administration [FDA]
Compound auto fluorescence often interferes with screening of the compound library against various biological targets and signaling pathways. Some of these compounds may have fluorophoric properties. Such properties may interfere with the assay outputs resulting in false positives and/or negatives. To decrease such complications and ensure the compound activities are relevant in terms of biological response, the Tox21 10K compound library was screened for auto fluorescence.
From the fluorophores used as reporter signals in our screening assays, the auto fluorescence equivalencies of compounds against three fluorophores have been evaluated: Triamterene, Fluorescein and Rose Bengal sodium for blue, green and red fluorescence, respectively. The fluorescence intensities were measured using Excitation/Emission wavelengths at 405/460nm, 485/535nm and 540/590nm for blue, green and red labels, respectively. This assay includes the red fluorescence data.
Tox21 Assay Protocol Summary:
2,000 HEK293 cells in 5 uL of culture medium containing 10% dialyzed FBS per well were dispensed into black wall/clear bottom 1536-well plates using a Multidrop Combi Dispenser (Thermo Scientific). The assay plates were incubated for 4-5 hr at 37C to allow cell attachment to the well bottom, followed by the transfer of 23 nL compound or DMSO vehicle by a pintool work station (Kalypsys, San Diego, CA). After the assay plates were incubated overnight at 37C and 5% CO2, fluorescence intensities in the assay plates were measured by an Envision (PerkinElmer, Shelton, CT) plate reader using three labels for measuring blue, green and red fluorescence at […] 460, 535 and 590nm respectively.

SMILES	outcome
Cl[C@H]1OCCO[C@@H]1Cl	inactive
CCSC(=O)N1CCCCCC1	inactive
CC[N+](=O)[O-]	inactive
Cc1ccc(N)cc1	inactive
COP(=S)(OC)Oc1ccc(SC)c(C)c1	inactive
COC(C)(C)CCCC(C)C/C=C/C(C)=C/C(=O)OC(C)C (stereo not given)	inactive
C=CC#N	inactive
O=[N+]([O-])c1cc([As](=O)(O)O)ccc1O	inactive
O=C(O)C1C(C(=O)O)C2(Cl)C(Cl)=C(Cl)C1(Cl)C2(Cl)Cl (stereo not given)	inactive
COc1nc(NC(C)C)nc(NC(C)C)n1	inactive
O=P1(NCCCl)OCCCN1CCCl (stereo not given)	inactive
ClC(Cl)c1ccccc1	inactive
CC(C)c1cccc(C(C)C)c1O	inactive
COP(=S)(OC)SCN1C(=O)c2ccccc2C1=O	inactive
CN(C)C(=O)Cl	inactive
C=CC(=O)OCC(CC)CCCC (stereo not given)	inactive
OCc1ccco1	inactive
CNCC(O)c1ccc(O)cc1 (stereo not given)	inactive
COS(=O)(=O)OC	inactive
N#CN=C(N)N	inactive

SMILES	outcome
O=[N+]([O-])c1ccc(Cl)c(Cl)c1	inactive
C/C=C/c1ccc2c(c1)OCO2	inactive
Nc1ccc(N)cc1	inactive
C=C(C)C(=O)OCC(CC)CCCC (stereo not given)	inactive
Cc1cccc(C)c1NC(=O)CN1CCCC1=O	inactive
Cl/C=C/Cl	inactive
Cc1cccc(C)c1N	inactive
Nc1ccc([As](=O)(O)O)cc1	inactive
CCCCC(CC)C(=O)Cl (stereo not given)	inactive
O=C/C=C/c1ccccc1	inactive
CN(C)NC(=O)CCC(=O)O	inactive
CC12CC1(C)C(=O)N(c1cc(Cl)cc(Cl)c1)C2=O (stereo not given)	inactive
CCOP(=S)(OCC)Oc1ccc([N+](=O)[O-])cc1	inactive
CCOc1ccc(N)cc1	inactive
NNc1ccccc1	inactive
CNc1cnn(-c2cccc(C(F)(F)F)c2)c(=O)c1Cl	inactive
N#Cc1cccc(C#N)c1	inactive
O=C(O)COc1ccccc1	inactive
Oc1c(Br)cc(Br)cc1Br	inactive
O=C(O)Cc1ccccc1	inactive

Reference: PubChem BioAssay (Tox21)
